Sampled rows, rich in hits. Any-hit rate of the full collection: about 4.5%.
CSC inhib – blocks cancer stem cells; actives 1.1% (n = 300,000); inhibition, % at 7.5 µM; AID 2717; cancer stem cell-like cells viability, luminescence; in the data active = inhibition above about 75%; inconclusive = no clear call, values can overlap the other calls; tested in HMLE shEcad cells
Gli-Sufu block – Gli-Sufu pathway antagonism; AID 588413; inhibition, % at 5 µM; Sufu-KO-LIGHT fibroblasts, Gli luciferase reporter luminescence; actives 0.74% (n = 340,000);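 active = inhibition above about 55%, limit read from the data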
aSyn 5UTR inh – MLPCN primary screen, SNCA 5' untranslated region | alpha-synuclein 5'UTR reporter, inhibitor activity | inhibition, % (tested at 7.5 µM) | actives 0.82% (n = 300,000); in the data active = inhibition above about 60%; inconclusive = no clear call, values can overlap the other calls;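 also: H4 neuroglioblastoma cells stably carrying SNCA 5'UTR luciferase fusion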
Jurkat NFkB inh – inhibitors of the PMA/ionomycin-induced NF-kB reporter in Jurkat cells; inhibition, % at 4 µM; PMA/ionomycin-induced NF-kB luciferase reporter, luminescence; AID 435003; actives 0.53% (n = 330,000); in the data active = inhibition above about 50%
Mdm2-MdmX inh – human Mdm2/MdmX binding inhibition. O15151+Q00987. inhibition, % at 8 µM. actives 3% (n = 330,000). SaOS-2 split-luciferase Mdm2/MdmX complementation, luminescence;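 active = inhibition of at least 50% at 8 µM in the primary screen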
Target sequence (O15151 whole entry, looked up): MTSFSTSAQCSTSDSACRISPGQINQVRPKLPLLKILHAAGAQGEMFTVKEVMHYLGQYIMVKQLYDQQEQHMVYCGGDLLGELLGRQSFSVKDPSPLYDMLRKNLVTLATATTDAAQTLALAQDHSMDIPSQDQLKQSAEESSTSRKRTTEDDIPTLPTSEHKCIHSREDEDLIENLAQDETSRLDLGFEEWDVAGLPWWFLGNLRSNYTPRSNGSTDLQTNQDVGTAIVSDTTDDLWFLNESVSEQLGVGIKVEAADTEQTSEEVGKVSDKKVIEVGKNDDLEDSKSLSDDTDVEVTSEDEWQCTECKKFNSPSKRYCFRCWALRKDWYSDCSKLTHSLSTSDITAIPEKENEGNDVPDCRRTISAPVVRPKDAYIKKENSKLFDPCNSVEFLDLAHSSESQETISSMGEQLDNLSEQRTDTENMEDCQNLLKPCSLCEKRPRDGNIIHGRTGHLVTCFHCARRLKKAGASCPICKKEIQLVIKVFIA
Target sequence (Q00987 whole entry, looked up): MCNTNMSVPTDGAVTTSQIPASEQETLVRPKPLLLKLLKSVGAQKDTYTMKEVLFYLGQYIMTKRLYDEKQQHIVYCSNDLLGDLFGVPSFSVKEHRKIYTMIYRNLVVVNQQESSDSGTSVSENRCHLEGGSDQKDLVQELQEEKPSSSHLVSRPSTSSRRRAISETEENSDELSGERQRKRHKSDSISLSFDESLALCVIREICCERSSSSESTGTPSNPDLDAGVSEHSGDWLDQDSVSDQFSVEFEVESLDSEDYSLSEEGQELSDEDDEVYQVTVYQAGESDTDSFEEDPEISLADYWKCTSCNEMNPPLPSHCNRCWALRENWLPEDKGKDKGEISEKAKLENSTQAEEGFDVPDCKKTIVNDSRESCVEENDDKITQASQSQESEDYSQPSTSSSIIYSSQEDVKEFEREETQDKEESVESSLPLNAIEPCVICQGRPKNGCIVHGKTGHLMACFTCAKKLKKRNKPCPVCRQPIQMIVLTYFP
697 NFkB inh – inhibitors of the PMA/ionomycin-induced NF-kB reporter in 697 B cells. 697 B-cell NF-kB luciferase reporter, 16 h. inhibition, % at 4 µM. AID 435022. actives 0.33% (n = 330,000); in the data active = inhibition above about 35%
697 NFkB conf – lowers PMA/ionomycin-induced NF-kB signal in 697 B cells. actives 35% (n = 2,000). inhibition, % at 4 µM. shares compounds with 697 NFkB inh. 697 B-cell NF-kB luciferase, 16 h; in the data active = inhibition mostly above about 28%, no sharp cut-off; inactive = mostly below about 22%
A number is an active result; - = inactive; ? = inconclusive; . = not tested or not shown.

SMILES	CSC inhib	Gli-Sufu block	aSyn 5UTR inh	Jurkat NFkB inh	Mdm2-MdmX inh	697 NFkB inh	697 NFkB conf
CC(C)c1ccc(S(=O)(=O)N2CCN(C(C)C(=O)Nc3ccccc3-c3ccccc3)CC2)cc1 (stereo not drawn)	-	-	-	-	-	35	-
O=C(CCCn1c(=O)[nH]c2ccccc2c1=O)NCCSCc1ccccc1	-	-	-	-	-	-	.
COc1cc2c(cc1NC(=O)CSCC(=O)O)oc1ccccc12	-	-	-	-	-	36	-
Cc1cccc(-c2nc(CSc3nc4c(c(=O)[nH]3)CCC4)c(C)o2)c1	-	-	-	-	-	39	-
CNC(=O)c1ccc(-c2cc3onc(-c4ccccc4)c3c(=O)n2C)cc1	.	-	.	-	-	-	.
CCOC(=O)C1CCCN(S(=O)(=O)c2ccc(C)cc2)C1 (stereo not drawn)	-	-	-	-	-	-	.
Clc1ccc(/C=C/c2nc3ccccc3[nH]2)c(Cl)c1	-	-	68	-	-	-	-
CCCc1cc(=O)[nH]c(SC(CC)C(=O)Nc2ccccc2C#N)n1 (stereo not drawn)	-	-	-	-	-	-	.
NC(=O)c1sc2nc(-c3ccccc3)c3c(c2c1N)CCCC3	-	-	-	-	-	-	.
O=c1oc2ccccc2cc1-c1nc2ccccc2o1	-	-	-	-	-	-	.
COc1ccc(-c2cc(C#N)nc(Oc3ccc(Cl)cc3)n2)cc1	-	-	-	-	-	-	.
CCOC(=O)CC(=O)CSc1[nH]c(=O)cc(C)c1C#N	-	-	-	-	-	-	.
CCOC(=O)N1CCN(CC(=O)Nc2ccc([N+](=O)[O-])cc2C(=O)Nc2ccccc2F)CC1	-	-	-	-	-	38	39
Cc1cc(C)c(S(=O)(=O)c2ccccc2)c(N2CCOCC2)n1	-	-	-	-	-	-	.
CC(C(=O)NCc1cccnc1)c1ccc([N+](=O)[O-])cc1 (stereo not drawn)	-	-	-	-	-	-	.
CCS(=O)(=O)c1cc([N+](=O)[O-])c(Sc2ccccc2NC(C)=O)s1	-	-	-	-	-	-	.
COc1cnc(-c2ccccn2)nc1Oc1ccccc1Cl	-	-	-	-	-	-	.
COC(=O)c1cc(NC(=O)Nc2cc(OC)ccc2OC)cc(C(=O)OC)c1	-	-	-	-	-	39	34
CC(C)(CNC(=O)C1CCCN1C(=O)c1cccs1)N1CCOCC1 (stereo not drawn)	.	-	-	-	-	57	-
O=C(NCCCN1CCOCC1)C(=O)N/N=C/c1cccc2ccccc12	-	-	-	-	-	40	38
CC(C)Sc1nc2ccccc2n2cnnc12	-	-	-	-	-	-	.
CC1=C(C(N)=O)C(c2ccccn2)n2nc(SCc3ccccc3Cl)nc2N1 (stereo not drawn)	-	-	-	-	-	-	.
COc1cc(CN(C2CCCCC2C)S(=O)(=O)c2ccc(S(=O)(=O)NC3CC3)cc2)cc(OC)c1OC (stereo not drawn)	-	-	-	-	-	36	-
CCC1CC2CC(NC(C)=O)C1C2 (stereo not drawn)	-	-	.	-	-	-	.
CCOc1ccc(N/C=C/C(=O)c2ccccc2)c([N+](=O)[O-])c1	-	-	87	-	-	-	-
SMILES	CSC inhib	Gli-Sufu block	aSyn 5UTR inh	Jurkat NFkB inh	Mdm2-MdmX inh	697 NFkB inh	697 NFkB conf
O=C1[C@H](Cc2ccccc2)NCC=CC[C@H](c2ccco2)N1Cc1ccccc1	.	-	.	.	.	.	.
O=C(Nc1ccc(S(=O)(=O)Nc2ncccn2)cc1)c1ccc(Cl)c([N+](=O)[O-])c1	.	-	-	-	-	-	.
O=C(CCCC(=O)OCC(Cl)=C(Cl)Cl)Nc1ccccc1	-	-	-	-	-	-	.
CN1C(=O)CC(c2ccco2)Sc2ccccc21 (stereo not drawn)	-	-	-	-	-	39	29
Cc1ccccc1OCC(=O)NNC(=O)C1CC(=O)N(c2ccc3c(c2)OCCO3)C1 (stereo not drawn)	.	-	.	-	-	-	.
Cc1nc2scc(C)n2c(=O)c1S(=O)(=O)Nc1ccc(OC(F)(F)F)cc1	-	-	-	-	-	-	.
COc1ccccc1NC(=O)CCCC(=O)OCC(=O)c1ccc(F)cc1	-	-	-	-	-	-	.

Screens from PubChem BioAssay.
